This passage reports growth inhibition results from PubChem BioAssay (NCI).

About 79,000 compounds went through this panel and 15% of them were active in at least one assay; those are over-represented in the sample as a whole. The source made the active and inactive calls. Cut-off read from the data, not from the text of the source: active = growth inhibition above about 70%; inactive = the rest.

This experiment can be described thus: NCI Yeast Anticancer Drug Screen. Data for the rad50 strain (AID 155).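 Note: 0% = growth of vehicle-only cultures of the same strain.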 As to conditions: S. cerevisiae rad50 strain growth inhibition; at 50.0 µM; hits give high values. The gist of the method:
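Growth of the mutant yeast was measured after compound exposure and referenced to vehicle-treated cultures.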
On to `COc1ccc(OC)c(/C=C/C(=O)NC(CO)CSCSC)c1` (centres undefined), for which the growth inhibition was -0.35% (inactive).

Regarding `CC(=O)Nc1ccc(S(=O)(=O)N/N=C/c2ccc3c(c2)OCO3)cc1`, the growth inhibition is 4.85% (inactive).

As to `CCCC(CC/C(C)=N/NC(N)=O)[N+](=O)[O-]` (centres undefined), the growth inhibition is -20.1% (inactive).

Take `O=CC(NC(=O)C(O)C(O)C(O)C(O)CO)C(O)C(O)C(O)CO` (centres undefined): the growth inhibition was -13.2% (inactive).

For `NC(=O)C1CCc2ccccc2C1` (centres undefined), the growth inhibition was 0.7% (inactive).

On to `Cc1ccc(S(=O)(=O)N/N=C2/CCC(C(C)(C)C)CC2Br)cc1` (centres undefined), for which the growth inhibition is 3.9% (inactive).

In the case of `CCN(c1ccccc1)c1ncnc2nc[nH]c12`, the growth inhibition is 6.75% (inactive).

As to `Cc1ccc(S(=O)(=O)C(=S)N(C)N(C)C)cc1`, the growth inhibition was 18.2% (inactive).

Take `OC1CCC2=C(C1)C1CCC2C1` (centres undefined): the growth inhibition was 9.05% (inactive).

For the molecule `O=C(Nc1ccc(Cl)c(Cl)c1)Oc1ccc(-c2ccccc2)cc1`, the growth inhibition was 73.2% (active).

For `Nc1nc(C2CCCC2)c(Br)c(=O)[nH]1`, the growth inhibition is -24.2% (inactive).

Turning to `COC(=O)c1c(C=O)cccc1[N+](=O)[O-]`, the growth inhibition is 22.7% (inactive).

As to `CN(C)CC1CCC/C(=C\c2ccccc2)C1=O` (centres undefined), the growth inhibition is 37.1% (inactive).

`CCN1N=CSC12C(=O)N(c1ccccc1)C(=O)N2c1ccccc1` (centres undefined): the growth inhibition was -20.6% (inactive).

Consider `CCOC(=O)C(N=Nc1ccccc1)C(=O)c1ccccc1` (centres undefined), for which the growth inhibition is 23.4% (inactive).

As for `CCCC(C)(C)O`, the growth inhibition is 2.15% (inactive).

For `CCOC(=O)/C(C)=C(/C)Nc1ccccc1`, the growth inhibition was 1.45% (inactive).

Regarding `CCn1c(C)nc([N+](=O)[O-])c1Sc1ncn[nH]1`, the growth inhibition is 10.2% (inactive).

For the molecule `Cc1ccc(N=C2c3cc([N+](=O)[O-])ccc3-c3ccc([N+](=O)[O-])cc32)cc1`, the growth inhibition was 15.1% (inactive).
